A selection: hits, their analogues and other compounds. The true share with any hit is near 1.3%.
ALOX12 inh – ALOX12 (human) lipoxygenase inhibition | P18054 | purified 12hLO, xylenol orange hydroperoxide absorbance | Potency, µM (highest dose often 108 µM), for the others: at the top dose activity change, negative = inhibition, usual class: inhibitors | 1.1% of 580,000 active | AID 1671190; further: potency means the concentration at half of the fitted maximal effect; on the % scale 0 is the no-effect control and ±100 the full control effect
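Purified human 12hLO at 150 nM in 25 mM Hepes, 0.01% Triton X-100, pH 7.0, preincubated 15 min at room temperature with compound. Reaction started with 40 uM arachidonic acid, 30 min at room temperature. Hydroperoxide measured by Fe-xylenol orange, 573/405 nm absorbance ratio.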
Vif-APOBEC3G blk – inhibitors of Vif-APOBEC3G interaction; HeLa A3G-eYFP + Vif (tagged APOBEC3G with the HIV-1 protein that degrades it), YFP fluorescence, overnight; 0.076% of 410,000 active; AID 602310; Potency, µM (highest dose often 46.1 µM), inactives show top-dose activity, negative = active, most hits filed as inhibitors; further: potency means the concentration at half of the fitted maximal effect; on the % scale 0 is the no-effect control and ±100 the full control effect; nearly all actives have a fitted effect of over 60% in size
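HeLa cells stably expressing Vif and C-terminally eYFP-tagged A3G, seeded overnight at 37 deg C, then exposed to compound by pintool overnight at 37 deg C. Rise in yellow fluorescence (Ex 488/Em 500-530, Acumen) marks blocked Vif-driven A3G degradation.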
TRPML1 inh – human mucolipin-1 channel inhibition | TRPML1-inducible cells, Ca2+ dye fluorescence, FDSS; stronger effect = lower value; inhibition of EC80 agonist-evoked calcium signal | activity change, negative = inhibition, % (no concentration beside the values) | 0.02% of 390,000 active | AID 624415; in the data active means activity change below about -50%; inconclusive means between about -30% and that limit;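 further: stimulus is agonist 54-4 at its EC80 concentration; on the % scale 0 is the no-effect control and ±100 the full control effect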
Target sequence (Q9GZU1 whole entry, looked up): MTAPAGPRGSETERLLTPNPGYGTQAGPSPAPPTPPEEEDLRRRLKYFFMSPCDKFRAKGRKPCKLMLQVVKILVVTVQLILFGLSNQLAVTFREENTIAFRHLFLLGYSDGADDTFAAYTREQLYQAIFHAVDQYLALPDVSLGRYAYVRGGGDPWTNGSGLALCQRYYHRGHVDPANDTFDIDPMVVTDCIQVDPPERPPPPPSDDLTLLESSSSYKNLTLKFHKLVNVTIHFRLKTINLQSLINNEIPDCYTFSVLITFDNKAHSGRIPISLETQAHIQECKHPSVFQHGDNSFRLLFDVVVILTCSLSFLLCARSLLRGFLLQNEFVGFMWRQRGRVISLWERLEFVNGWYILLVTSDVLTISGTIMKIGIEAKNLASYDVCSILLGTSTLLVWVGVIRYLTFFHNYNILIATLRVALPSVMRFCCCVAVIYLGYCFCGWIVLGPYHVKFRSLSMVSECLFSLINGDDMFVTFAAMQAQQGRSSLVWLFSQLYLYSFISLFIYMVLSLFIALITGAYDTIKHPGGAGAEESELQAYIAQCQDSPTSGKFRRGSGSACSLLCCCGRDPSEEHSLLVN
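Calcium fluorescence in TRPML1-DL cells induced overnight with Tet: a 110 s read after compound pin addition, then a 110 s antagonist read after challenge with 54-4 at 4 uM final (EC80).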
GRP78 ERSR act – ER stress response induction in glioma | U87-MG GRP78 promoter luciferase reporter, 16 h | Potency, µM, for inactives: at the highest dose activation, most hits filed as activators | 0.02% of 420,000 active | AID 602332; further: potency means the concentration at half of the fitted maximal effect; series mostly up to about 76 µM; % of control where 0% means no effect; nearly all actives have a fitted effect of over 35% in size
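Stably transfected U87-MG glioma cells carrying a GRP78-based luciferase sensor; 16 h compound incubation. Luminescence end-point read 10 min after Bright-Glo addition at room temperature.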
Vif-APOBEC3F blk – inhibitors of Vif-A3F interaction; HeLa A3F-eYFP + Vif (tagged APOBEC3F with the HIV-1 protein that degrades it), YFP fluorescence increase; Potency, µM (doses to about 46.1 µM), for inactives: top-dose activity, negative = active; 0.2% of 390,000 active; AID 602313; further: potency means the concentration at half of the fitted maximal effect; % of control where 0% means no effect; nearly all actives have a fitted effect of over 65% in size
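HeLa cells stably expressing Vif plus C-terminally eYFP-tagged A3F were seeded, incubated overnight at 37 deg C, dosed with compound, incubated overnight again at 37 deg C. Yellow fluorescence (Ex 488/Em 500-530) reported blocked Vif-mediated A3F-eYFP degradation.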
TRPML1 ag – agonists of human TRPML1 channel; activation, % (test concentration not listed); 0.12% of 410,000 active; Q9GZU1; TRPML1-expressing cells, Ca2+ dye fluorescence, FDSS; AID 624414; in the data active means activation above about 50%; inconclusive means mostly about 30% to 49%; further: 0% is about no effect
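In this qHTS format, compounds were pin-transferred onto Ca8-dye-loaded TRPML1-DL cells induced with Tet overnight, and intracellular Ca2+ fluorescence was recorded kinetically for 110 s after a 10 s baseline. A subsequent 4uM final 54-4 (EC80) addition followed by a second 110 s read served as the antagonist phase.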
* = called active by the depositor; i = inactive; ? = inconclusive; . = not tested or not shown; ! = a repeat was not active; [ ] = another dose, or the depositor's remark. Unless noted, the call rests on the fitted dose curve; in most records, active means well fitted curve in the direction sought with a large enough effect; inconclusive means small, poorly fitted or top-dose-only effect, or another doubt; inactive means no such curve, though single readings can be large; an effect the other way counts as inactive or inconclusive.

SMILES	ALOX12 inh	Vif-APOBEC3G blk	TRPML1 inh	GRP78 ERSR act	Vif-APOBEC3F blk	TRPML1 ag
CC1C(=O)N2CCCc3cc(S(=O)(=O)N(C)Cc4ccccc4)cc1c32 (stereo not drawn)	-11.5%	-0.4%	-4.9	-4.4%	3.7%	3.6
Cc1ccc(NC(=O)Cn2c(-n3nc(C)cc3C)nc(-c3ccccc3)cc2=O)cc1	-4.6%	.	.	.	.	.
O=C1CC(C(=O)Nc2ccc3c(c2)OCCO3)N=C(N2CCN(c3ccccc3)CC2)N1 (stereo not drawn)	-1.9%	.	.	.	.	.
Cc1ccc2c(c1)c1ccc3c(c1n2C)C(=O)C=CC3=O	1.12µM*	-16.6%	-3.3	-1.9%	?	0.9
O=C(O)c1cccc(NC(=S)N/N=C/c2cccc(O)c2)c1	?	2.3%	3.6	-10.6%	10.2%	0.2
CS(=O)(=O)c1ccc(F)c(NCc2ccccc2Cl)c1	12.0%	.	.	.	.	.
O=C1C(=Cc2ccco2)CCCC1=Cc1ccco1	25.1µM*	-7.7%	-3.1	5.1%	?	12.9
O=C1N=C(N2CCOCC2)SC1=Cc1ccco1	?	-1.6%	29.8	-1.8%	-15.6%	-0.3
c1ccc(C[n+]2cccc3c4ccccc4ccc32)cc1	21.4%	3.6%	-2.1	-7.4%	-1.2%	0.0
C[C@H]1COC(=O)[C@H](NC(=O)OCC2c3ccccc3-c3ccccc32)C/C=C\C[C@H](CC(=O)N(CCO)Cc2ccccc2)C(=O)N1	39.8µM*	-27.6%	6.8	-1.3%	6.6%	-0.3
COC(=O)C1CN(Cc2cn(Cc3ccc(C)cc3)nn2)CCS(=O)(=O)N1Cc1ccc(C)cc1 (stereo not drawn)	15.8µM*	.	.	.	.	.
CC(Nc1ccc(N2CCOCC2)cc1)c1nc2scc(-c3cccs3)c2c(=O)[nH]1 (stereo not drawn)	35.5µM*	.	.	.	.	.
COc1ccc2cc(CNc3ccc(C)cc3)c(=O)n(CC(=O)Nc3ccc(C)cc3C)c2c1	7.94µM*	.	.	.	.	.
CC1=Nc2ccc(C)cc2/C1=C/c1c(N)n2oc(C)cc2nc1=O	0.0%	?	-3.1	-1.2%	11.2µM*	0.1
C=CCC1[C@H](C)[C@H]2[C@@H]3CC[C@@H](C3)[C@H]2CN1S(=O)(=O)c1ccc(C)cc1 (stereo partly drawn)	14.1%	1.9%	-12.8	-1.8%	-0.4%	54.0*
CNc1c(NC(=O)NCc2ccc(F)cc2)c(=O)oc2ccccc12	1.6%	.	.	.	.	.
O=C(NC(=S)Nc1ccccc1Br)c1ccc2c(c1)OCO2	?	0.1%	0.1	1.1%	1.6%	0.2
CCCCN1C(=O)/C(=C/C=C2\Oc3ccccc3N2CC)SC1=S	-8.9%	1.58µM*	4.6	-2.0%	i	?
O=S(=O)(c1ccc(Sc2nnnn2C2CC2)nc1)N1CCCC1	-20.5%	.	.	.	.	.
O=C(Cn1nc(-c2ccccc2)ccc1=O)NCCCN1CCOCC1	-25.5%	-8.3%	.	-2.8%	-1.7%	.
CN(C)c1cc(-c2cccc(NS(C)(=O)=O)c2)ncn1	35.5µM*	.	.	-2.5%	.	.
COc1ccc(-c2cc(C(=O)NC3CCNCC3)c3c(C)nn(-c4ccccc4)c3n2)cc1	25.1µM*	.	.	.	.	.
CCOc1cc(/C=N\Nc2ccc([N+](=O)[O-])cc2)ccc1OCC(=O)Nc1ccc(C)c(C)c1	?	?	9.2	-5.3%	.	0.2
Cc1ccc2oc(C(=O)Nc3nnc(C)s3)cc(=O)c2c1	-4.9%	.	.	.	.	.
Cc1ccc2nc(N3C(=O)C(O)=C(C(=O)c4ccc(C)o4)C3c3cccc(O)c3)sc2c1 (stereo not drawn)	12.6µM*!	-5.9%	9.4	4.4%	2.7%	0.4
SMILES	ALOX12 inh	Vif-APOBEC3G blk	TRPML1 inh	GRP78 ERSR act	Vif-APOBEC3F blk	TRPML1 ag
COc1cccc(-c2cc(-c3cn[nH]c3)c3cncn3c2)c1	-5.3%[176 µM]	.	.	.	.	.
COc1ccc([C@H]2CC(=O)C=C(c3cccc(Cl)c3O)C2)cc1OC	22.4µM*	-1.8%	6.7	-1.0%	-2.9%	-0.6
COc1ccc(C(=O)/C=C/c2cc(OC)c(O)c(OC)c2)c(F)c1	44.7µM*	?	-9.6	-5.8%	?	11.6
CN(C)CCNc1ccc(CO)c2sc3ccc(O)cc3c(=O)c12	-24.7%	-2.6%	14.1	?	8.6%	0.4
N#CC(C#N)=C1C=C2C=C(N3CCOCC3)CCC2CC1 (stereo not drawn)	?	9.8%	-6.9	0.8%	11.2µM*	123.1*
Cc1ccc(S(=O)(=O)N2[C@@H](c3ccc(C(C)(C)C)cc3)C(C(=O)O)=CC[C@H]2c2cccc(Cl)c2)cc1	-83.3%	-12.6%	-11.7	?	-2.8%	0.2
Cc1ccccc1CNC(=O)c1nn(-c2ccccc2Cl)nc1CO	14.6%	.	.	.	.	.
Cc1ccc(NC(=O)c2ccc(NCc3ccco3)c([N+](=O)[O-])c2)cc1Cl	11.1%	?	20.7	-1.6%	8.91µM*	0.2
